Sampled rows, rich in hits. Any-hit rate of the full collection: about 9.2%.
HTT ATP protect – cytoprotection in Huntington HTT-Q103 PC12 cell model; AID 1471; Potency, µM (titrated, usually from 56.4 µM), without a hit: cytoprotection (ATP increase), usual class: activators; PC12 HTT-Q103 induced, cytoprotection, ATP luminescence, 40 h; 230,000 tested, 0.14% active; active means well fitted curve in the direction sought with a large enough effect; inconclusive means small, poorly fitted or top-dose-only effect, or another doubt; inactive means no such curve, though single readings can be large; an effect the other way counts as inactive or inconclusive; further: % of control where 0% means no effect; nearly all actives have a fitted effect of over 45% in size
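Compounds were screened for protection of PC12 cells against cell death after tebufenozide induction (100 nM final) of mutant Huntingtin exon 1 (Q103) fused to GFP.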
JMJD2E inh – blocks human JMJD2E demethylase activity | B2RXH2 | JMJD2E catalytic domain, FDH-coupled NADH fluorescence (FDH is formaldehyde dehydrogenase) | Potency, µM (doses to about 57.1 µM), for the others: top-dose activity change, negative = inhibition, hits mostly inhibitors | 230,000 tested, 1.6% active;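 further: 0% = wells with enzyme and -100% = buffer wells without enzyme; nearly all actives have a fitted effect of over 50% in size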
HttQ103 aggreg – reduces HttQ103-GFP aggregates in PC12 cells; PC12 HttQ103-GFP aggregates, Acumen cytometry, 40 h; Potency, µM (highest dose often 46.1 µM), for the others: at the top dose activity change, negative = inhibition, usual class: inhibitors; 220,000 tested, 1.1% active; active means well fitted curve in the direction sought with a large enough effect; inconclusive means small, poorly fitted or top-dose-only effect, or another doubt; inactive means no such curve, though single readings can be large; an effect the other way counts as inactive or inconclusive; further: on the % scale 0 is the no-effect control and ±100 the full control effect; nearly all actives have a fitted effect of over 60% in size
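Aggregates are detected as GFP objects 1–25 µm with signal 6 STDEV over background in lysates of induced PC12 cells. These carry Huntingtin exon 1 with 103 glutamines fused to GFP under an ecdysone promoter; compounds titrated.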
ALDH1A1 inh – inhibitors of human aldehyde dehydrogenase 1A1 | P00352 | Purified ALDH1A1, NADH fluorescence, propionaldehyde substrate | Potency, µM (doses to about 75.3 µM), for the others: at the highest dose activity, negative = inhibition, actives largely listed as inhibitors | 220,000 tested, 7.3% active;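 further: plate controls were no enzyme wells and a reference inhibitor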
HPGD block – inhibitors of human 15-hydroxyprostaglandin dehydrogenase (HPGD). Potency, µM, for inactives: top-dose activity change, negative = inhibition, most hits filed as inhibitors. 150,000 tested, 4.3% active. P15428. purified HPGD, NADH fluorescence kinetic, PGE2 substrate. AID 894; further: on the % scale 0 is the no-effect control and ±100 the full control effect
Target sequence (P15428 whole entry, looked up): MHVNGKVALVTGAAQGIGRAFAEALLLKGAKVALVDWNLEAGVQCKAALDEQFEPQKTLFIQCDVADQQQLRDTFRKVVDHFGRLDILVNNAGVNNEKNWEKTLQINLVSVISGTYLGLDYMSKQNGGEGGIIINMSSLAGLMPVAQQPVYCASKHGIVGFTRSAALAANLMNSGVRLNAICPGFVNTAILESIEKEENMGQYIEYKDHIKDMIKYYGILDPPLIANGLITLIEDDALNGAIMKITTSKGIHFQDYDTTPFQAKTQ
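20 nM HPGD preincubated 15 min at room temperature with compound in 50 mM Tris-HCl pH 8, 0.01% Tween 20. Started with 1 mM NAD+ and 30 uM prostaglandin E2; NADH fluorescence (360/450 nm) read 5 times over 30-s intervals, last minus first.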
Lamin A splicing – modulators of lamin A splicing. HeLa LMNA splicing GFP/RFP minigene ratio, 48 h. Potency, µM (doses to about 46.1 µM), without a hit: at the highest dose ratio change, negative = inhibition, actives largely listed as inhibitors. 200,000 tested, 0.01% active. AID 1487; active means well fitted inhibition curve with a large enough effect in the signal ratio, with a control signal flat, not every such curve was filed as active; inconclusive means small, poorly fitted or top-dose-only effect, or effect the other way, or a change in a side signal; the % refers to the signal ratio; further: on the % scale 0 is the no-effect control and ±100 the full control effect
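S3 HeLa cells stably expressing lamin A-EGFP splicing minigene plus DsRed2, 600 cells/well, 48 h compound exposure at 37C. Laser-scanning cytometry; analysed as GFP (500-530 nm)/RFP (575-640 nm) total intensity ratio; 0.5% DMSO vehicle.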
* marks the source's active call; other numbers are inactive results; u = inconclusive; x = no result given; [ ] = another dose, or the depositor's remark. Unless noted, the call rests on the fitted dose curve; in most records, active means well fitted inhibition curve with a large enough effect (not every such curve was filed as active); inconclusive means small, poorly fitted or top-dose-only effect, or another doubt; inactive means no such curve, though single readings can be large or run the other way. Potency means the concentration at half of the fitted maximal effect.

SMILES	HTT ATP protect	JMJD2E inh	HttQ103 aggreg	ALDH1A1 inh	HPGD block	Lamin A splicing
Cc1cc(Cl)ccc1NNC(=O)CCc1ccccc1	-20.0%[10 µM]	7.5%	10.5%[9.22 µM]	-11.5%	x	x
CC1CCc2c(sc3nc(CN4CCOCC4)nc(N4CCc5ccccc5C4)c23)C1 (stereo not drawn)	-2.2%[1.9 µM]	u	14.3%	u	-2.5%	-5.0%
CCOc1ccc(S(=O)(=O)N/N=C(\C)C2CCCCC2)cc1	-3.9%[10 µM]	2.5%	17.4%	1.78µM*	-8.3%	-2.4%
CN=C(Nc1cccc(OC)c1)SC1CC(=O)N(c2ccc(C(=O)O)cc2)C1=O (stereo not drawn)	17.5%[10 µM]	7.6%	-28.2%	3.7%	-12.1%	-7.2%
COc1ccc(NC(=S)Nc2cccc([N+](=O)[O-])c2)cc1	-12.2%	-3.5%	-17.5%	-2.8%	-7.3%	-4.6%
CS(=O)(=O)N1CCc2cc(-c3csc(NCC4CCCO4)n3)ccc21 (stereo not drawn)	-21.6%[10 µM]	-19.2%	4.1%	14.1µM*	39.8µM*	-2.2%
COc1ccc(C(=O)NCCn2cc(SCC(=O)NCc3ccco3)c3ccccc32)cc1	-26.1%	-5.7%	15.0%	25.1µM*	-16.9%	u
Clc1cc(Cl)c2nc(N3CCCCC3)sc2c1	-19.7%	-7.3%	-25.9%	22.4µM*	22.4µM*	-6.7%
Cc1nc(N)sc1-c1csc(N(C)c2ccc(O)cc2)n1	-33.6%	-20.1%	-10.7%	14.1µM*	14.1µM*	u
NC(N)=Nc1ccc(-c2ccc(N=C(N)N)cc2)cc1	3.0%[10 µM]	x	x	4.3%[13.5 µM]	-6.7%	x
CSc1nc(SCC(=O)NCC2CCCO2)c2c3c(sc2n1)CN(C)CC3 (stereo not drawn)	16.5%[10 µM]	u	11.3%[9.22 µM]	x	x	x
O=S(=O)(Nc1nc2c(s1)CCCC2)c1ccc(Br)cc1	5.9%[1.9 µM]	4.8%	u	12.6µM*	-14.6%	u
O=[N+]([O-])c1ccc(O)c(/C=N\N=C2c3ccccc3-c3ccccc32)c1	25.7%[10 µM]	8.9%	11.2µM*	-8.5%	-17.7%	u
C=CCNC(=S)N/N=C(\C)c1ccccn1	-60.9%[10 µM]	8.91µM*	3.55µM*	u	-22.3%	u

Screening results: PubChem, National Center for Advancing Translational Sciences (NCATS)
